Experimental findings from PubChem BioAssay (Tox21) are described below.

Structures are written as SMILES. Inconclusive results are not listed. Calls of active or inactive are those of the source. Unless noted, calls follow the shape of the dose curve; as a rule, active = well fitted curve in the direction sought with a large enough effect in the repeat runs; inconclusive = weak or mixed curves; inactive = no such curve, though single readings can be large; an effect the other way counts as inactive or inconclusive.

Assay [1] is described as follows: qHTS assay to identify aromatase inhibitors - cell viability counter screen (AID 743084).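 Also: cells stimulated with testosterone during compound exposure; nearly all actives have a fitted effect of over 55% in size.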 For orientation: In qHTS, concentration-response curves come from the screen itself.
The target in assay [2] is Aryl hydrocarbon receptor (Homo sapiens) (UniProt P35869). Description: qHTS assay to identify small molecule that activate the aryl hydrocarbon receptor (AhR) signaling pathway (AID 743085). Also: nearly all actives have a fitted effect of over 15% in size. Also: potency is read from the fitted curve at half-maximal effect.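 As to activation: HG2L7.5c1 human HepG2 liver cells with stably integrated DRE-driven firefly reporter; series mostly up to about 70 µM.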 The method, boiled down: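 Reporter assay in engineered HepG2 line HG2L7.5c1, whose plasmid carries twenty dioxin responsive elements upstream of firefly luciferase. Treatment lasted 24 h at 37C; ONE-Glo luminescence gauged induction.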
Chain of Aryl hydrocarbon receptor (Homo sapiens) (P35869 whole entry, looked up): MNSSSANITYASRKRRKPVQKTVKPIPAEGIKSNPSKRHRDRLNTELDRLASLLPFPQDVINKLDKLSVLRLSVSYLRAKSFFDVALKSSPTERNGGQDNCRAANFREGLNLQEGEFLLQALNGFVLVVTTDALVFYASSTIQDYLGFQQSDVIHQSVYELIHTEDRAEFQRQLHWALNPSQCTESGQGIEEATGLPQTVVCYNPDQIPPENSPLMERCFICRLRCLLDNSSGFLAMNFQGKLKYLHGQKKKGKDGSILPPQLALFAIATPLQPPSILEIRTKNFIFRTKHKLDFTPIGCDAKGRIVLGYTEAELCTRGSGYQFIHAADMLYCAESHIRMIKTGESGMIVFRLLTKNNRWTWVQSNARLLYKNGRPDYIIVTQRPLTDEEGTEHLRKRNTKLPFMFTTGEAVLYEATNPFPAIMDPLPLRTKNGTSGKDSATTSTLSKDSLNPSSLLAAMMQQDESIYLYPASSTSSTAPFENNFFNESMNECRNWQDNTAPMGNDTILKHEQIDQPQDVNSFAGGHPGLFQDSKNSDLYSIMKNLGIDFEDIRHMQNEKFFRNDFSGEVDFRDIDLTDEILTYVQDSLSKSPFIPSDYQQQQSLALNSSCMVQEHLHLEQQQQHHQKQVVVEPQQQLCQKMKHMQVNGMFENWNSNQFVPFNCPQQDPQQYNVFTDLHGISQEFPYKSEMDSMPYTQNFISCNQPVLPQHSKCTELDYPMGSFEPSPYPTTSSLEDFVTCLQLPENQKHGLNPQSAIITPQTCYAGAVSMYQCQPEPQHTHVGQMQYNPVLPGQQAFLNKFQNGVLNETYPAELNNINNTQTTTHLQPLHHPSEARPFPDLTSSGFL

Assay [3] can be described thus: qHTS assay to identify small molecule that activate the aryl hydrocarbon receptor (AhR) signaling pathway - cell viability counter screen (AID 743086).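 Also: HepG2 liver cells carrying the AhR DRE luciferase reporter; series mostly up to about 70 µM; nearly all actives have a fitted effect of over 45% in size.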 Summed up: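 HepG2-AhR-luc (HG2L7.5c1) cells, 4000/well, were preincubated 5 h at 37C, exposed to compound in qHTS format for 24 hr at 37C, then given CellTiter-Fluor for 30 min; viability was read as fluorescence in the reporter wells.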

Assay [4] addresses Peroxisome proliferator-activated receptor gamma (Homo sapiens) (UniProt P37231). Description: qHTS assay to identify small molecule agonists of the peroxisome proliferator-activated receptor gamma (PPARg) signaling pathway (AID 743094; active = well fitted activation curve with a large enough effect in the signal ratio in the repeat runs, not every such curve was filed as active; the % refers to the signal ratio). The method, boiled down:
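HEK293H PPARg-bla cells, 5 h settle at 37C/5% CO2; compound (DMSO) 17 h, 37C; B/G FRET substrate 1 h RT; fluorescence intensity read-out. qHTS format.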

Assay [5] can be described thus: qHTS assay to identify small molecule antagonists of the peroxisome proliferator-activated receptor gamma (PPARg) signaling pathway - cell viability counter screen (AID 743194). Also: nearly all actives have a fitted effect of over 55% in size. The method, boiled down: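 PPARg-UAS-bla HEK293H cells were plated, rested 5 h at 37 C, then treated with compounds plus rosiglitazone (50 nM final) for 17 h at 37 C; viability was then read by CellTiter-Glo luminescence after 30 min at room temperature.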

Assay [6] can be described thus: qHTS assay for small molecule agonists of the antioxidant response element (ARE) signaling pathway (AID 743202; active = well fitted activation curve with a large enough effect in the signal ratio in the repeat runs, not every such curve was filed as active; the % refers to the signal ratio; also: potency is read from the fitted curve at half-maximal effect). Summed up:
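Steps: seed ARE-bla HepG2 cells (2,000/well); incubate 5 h at 37 C; add compounds by pin tool; incubate 16 h at 37 C; add FRET substrate; read fluorescence after 2 h at RT.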

A short description of assay [7]: qHTS assay for small molecule agonists of the antioxidant response element (ARE) signaling pathway - cell viability counter screen (AID 743203; calls by dose curve; also: nearly all actives have a fitted effect of over 55% in size). The method, boiled down:
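Luminescence read-out (CellTiter-Glo, 30 min at room temperature) measured cell viability in the same wells as the ARE beta-lactamase reporter. HepG2 ARE-bla cells were treated with compounds for 16 hrs at 37C/5% CO2.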

Assay [8] can be described thus: qHTS assay for small molecule activators of the heat shock response signaling pathway - cell viability counter screen (AID 743209). Also: nearly all actives have a fitted effect of over 50% in size. The method, boiled down: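 HSE-bla HeLa; 1500 cells/well; overnight 37 C, 5% CO2; compound 5 h 37 C; LiveBLAzer B/G substrate 2.5 h RT; CellTiter-Glo 30 min RT; luminescence.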
Assay [9] in a line: qHTS assay to identify small molecule agonists of the peroxisome proliferator-activated receptor delta (PPARd) signaling pathway - cell viability counter screen (AID 743211). Also: nearly all actives have a fitted effect of over 55% in size. The method, boiled down:
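Multiplexed format: after the 2 h room-temperature LiveBLAzer B/G FRET step, CellTiter-Glo was added to the same wells. Luminescence after 30 min gave cell viability; compound exposure was 17 h at 37C.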

For assay [10], the target named is Peroxisome proliferator-activated receptor delta (Homo sapiens) (UniProt Q03181). The experiment in a line: qHTS assay to identify small molecule agonists of the peroxisome proliferator-activated receptor delta (PPARd) signaling pathway (AID 743212; calls by dose curve). The method, boiled down:
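Cells expressing a UAS-driven beta-lactamase reporter (PPARd-bla HEK293H) were given test compounds after a 5 h settle and kept at 37 C. Reporter activity was then measured as FRET fluorescence using LiveBLAzer B/G substrate.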

A short description of assay [11]: qHTS assay to identify small molecule antagonists of the peroxisome proliferator-activated receptor delta (PPARd) signaling pathway - cell viability counter screen (AID 743213). Also: nearly all actives have a fitted effect of over 50% in size. Summed up: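 PPARd-bla HEK293H cells (3000/well) got compound plus 300 nM L165041 agonist for 17 h at 37 C. Viability in the same wells came from CellTiter-Glo luminescence after 30 min at room temperature.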

The target in assay [12] is Peroxisome proliferator-activated receptor delta (Homo sapiens) (UniProt Q03181). The experiment in a line: qHTS assay to identify small molecule antagonists of the peroxisome proliferator-activated receptor delta (PPARd) signaling pathway (AID 743215; active = well fitted inhibition curve with a large enough effect in the signal ratio in the repeat runs, not every such curve was filed as active; the % refers to the signal ratio;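 also: cells stimulated with agonist L165041 at 300 nM final during compound exposure; series mostly up to about 62 µM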). Summed up:
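HEK293H GeneBLAzer PPARd UAS-bla reporter cells; cpd + L165041 300 nM final, 17 h 37 C; LiveBLAzer B/G FRET substrate 2 h RT; fluorescence intensity read-out. Antagonist mode.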

Assay [13] has as its target Bile acid receptor (Homo sapiens) (UniProt Q96RI1). The experiment in a line: qHTS assay to identify small molecule antagonists of the farnesoid-X-receptor (FXR) signaling pathway (AID 743217; active = well fitted inhibition curve with a large enough effect in the signal ratio in the repeat runs, not every such curve was filed as active; the % refers to the signal ratio). The method, boiled down: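 Read-out: beta-lactamase FRET fluorescence (LiveBLAzer B/G substrate, 2 h, room temperature) in GeneBLAzer FXR-UAS-bla HEK 293T cells. Compounds were co-dosed with 50 uM chenodeoxycholic acid (final) and incubated 16 h at 37 °C.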

Assay [14] can be described thus: qHTS assay to identify small molecule agonists of the farnesoid-X-receptor (FXR) signaling pathway - cell viability counter screen (AID 743218). Also: nearly all actives have a fitted effect of over 45% in size. The method, boiled down: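 Luminescence from CellTiter-Glo, read after 30 min at RT, reports viability of GeneBLAzer FXR-UAS-bla HEK 293T cells treated 16 h with compounds in the wells used for the beta-lactamase reporter.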

Assay [15] addresses Bile acid receptor (Homo sapiens) (UniProt Q96RI1). The experiment in a line: qHTS assay to identify small molecule agonists of the farnesoid-X-receptor (FXR) signaling pathway (AID 743220; active = well fitted activation curve with a large enough effect in the signal ratio in the repeat runs, not every such curve was filed as active; the % refers to the signal ratio). Summed up: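 FXR-UAS-bla HEK 293T cells carrying a UAS-driven beta-lactamase reporter were plated for 5 h at 37C/5% CO2, then exposed to DMSO-dissolved Tox21 10K compounds for 16 h at 37C. A LiveBLAzer B/G FRET substrate was loaded for 2 h at room temperature before fluorescence reading.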

For assay [16], the target named is Vitamin D3 receptor (Homo sapiens) (UniProt P11473). The experiment in a line: qHTS assay to identify small molecule agonists of the vitamin D receptor (VDR) signaling pathway (AID 743222; calls by dose curve). The method, boiled down: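 Beta-lactamase reporter readout (LiveBLAzer B/G FRET, 2 h RT) in VDR-bla cells after 16 h compound treatment at 37C, 5% CO2; cells pre-incubated 4 h before pin transfer of DMSO solutions.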
Chain of Vitamin D3 receptor (Homo sapiens) (P11473 whole entry, looked up): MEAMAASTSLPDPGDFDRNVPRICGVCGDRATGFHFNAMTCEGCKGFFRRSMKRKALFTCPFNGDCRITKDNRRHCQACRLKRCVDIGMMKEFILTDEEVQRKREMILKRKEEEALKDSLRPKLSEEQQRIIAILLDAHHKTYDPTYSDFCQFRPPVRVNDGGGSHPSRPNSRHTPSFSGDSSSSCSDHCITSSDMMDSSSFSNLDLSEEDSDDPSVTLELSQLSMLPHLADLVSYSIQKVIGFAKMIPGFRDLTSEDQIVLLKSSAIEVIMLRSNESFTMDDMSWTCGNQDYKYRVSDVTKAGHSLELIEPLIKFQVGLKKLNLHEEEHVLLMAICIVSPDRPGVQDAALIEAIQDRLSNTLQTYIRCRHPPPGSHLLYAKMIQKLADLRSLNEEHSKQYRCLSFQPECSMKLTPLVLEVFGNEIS

The target is the same in assay [17]. The experiment in a line: qHTS assay to identify small molecule antagonists of the vitamin D receptor (VDR) signaling pathway (AID 743223; active = well fitted inhibition curve with a large enough effect in the signal ratio in the repeat runs, not every such curve was filed as active; the % refers to the signal ratio). Summed up: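 After VDR-bla cells are plated and left 4 h at 37C, DMSO-dissolved compounds and 3 nM (final) calcitriol agonist are added. Incubation continues 16 h at 37C; FRET beta-lactamase substrate then develops 2 h at room temperature.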

The nature of assay [18]: qHTS assay for small molecule activators of the heat shock response signaling pathway (AID 743210; active = well fitted activation curve with a large enough effect in the signal ratio in the repeat runs, with a control signal flat, not every such curve was filed as active; the % refers to the signal ratio;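 also: HeLa cells with beta-lactamase reporter driven by heat shock elements; series mostly up to about 63 µM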). Summed up:
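Activation of heat shock element-controlled beta-lactamase expression is measured in HeLa cells by LiveBLAzer FRET fluorescence, with compound exposure lasting 5 h at 37 C and substrate loading 2.5 h at room temperature.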

A short description of assay [19]: qHTS assay to identify small molecule antagonists of the farnesoid-X-receptor (FXR) signaling pathway - cell viability counter screen (AID 743221; active = well fitted cell-killing curve with a large enough effect in the repeat runs, not every such curve was filed as active; also: nearly all actives have a fitted effect of over 50% in size). Summed up:
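CellTiter-Glo, 30 min RT, luminescence; same wells as the LiveBLAzer FRET read. Cells: FXR-UAS-bla HEK 293T. Treatment: compound with chenodeoxycholic acid 50 uM final, 16 h at 37 C.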

Chain of Peroxisome proliferator-activated receptor delta (Homo sapiens) (Q03181 whole entry, looked up): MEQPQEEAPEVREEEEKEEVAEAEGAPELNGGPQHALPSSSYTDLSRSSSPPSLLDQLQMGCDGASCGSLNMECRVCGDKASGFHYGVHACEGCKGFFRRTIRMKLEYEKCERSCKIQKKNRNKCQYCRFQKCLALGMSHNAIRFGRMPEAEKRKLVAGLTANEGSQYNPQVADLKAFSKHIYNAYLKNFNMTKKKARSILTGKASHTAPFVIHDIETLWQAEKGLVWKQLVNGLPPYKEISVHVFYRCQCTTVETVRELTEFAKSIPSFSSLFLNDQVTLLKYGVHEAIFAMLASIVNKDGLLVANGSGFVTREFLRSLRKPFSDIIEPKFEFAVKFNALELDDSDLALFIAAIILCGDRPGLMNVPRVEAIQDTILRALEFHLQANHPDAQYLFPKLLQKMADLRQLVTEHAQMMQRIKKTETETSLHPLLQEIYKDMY
Chain of Peroxisome proliferator-activated receptor gamma (Homo sapiens) (P37231 whole entry, looked up): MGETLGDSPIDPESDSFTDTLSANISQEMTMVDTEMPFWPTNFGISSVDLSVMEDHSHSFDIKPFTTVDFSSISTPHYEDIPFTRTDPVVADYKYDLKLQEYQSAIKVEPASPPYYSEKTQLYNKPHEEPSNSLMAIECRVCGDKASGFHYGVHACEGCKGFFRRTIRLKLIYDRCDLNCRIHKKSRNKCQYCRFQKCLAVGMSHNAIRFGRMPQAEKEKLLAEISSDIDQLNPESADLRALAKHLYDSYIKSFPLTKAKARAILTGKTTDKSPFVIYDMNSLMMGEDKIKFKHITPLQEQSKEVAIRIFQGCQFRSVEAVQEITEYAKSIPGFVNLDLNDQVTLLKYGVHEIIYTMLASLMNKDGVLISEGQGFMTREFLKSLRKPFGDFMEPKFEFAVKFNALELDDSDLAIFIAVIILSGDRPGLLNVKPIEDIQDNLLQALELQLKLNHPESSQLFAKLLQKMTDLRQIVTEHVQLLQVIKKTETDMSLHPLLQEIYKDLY
Chain of Bile acid receptor (Homo sapiens) (Q96RI1 whole entry, looked up): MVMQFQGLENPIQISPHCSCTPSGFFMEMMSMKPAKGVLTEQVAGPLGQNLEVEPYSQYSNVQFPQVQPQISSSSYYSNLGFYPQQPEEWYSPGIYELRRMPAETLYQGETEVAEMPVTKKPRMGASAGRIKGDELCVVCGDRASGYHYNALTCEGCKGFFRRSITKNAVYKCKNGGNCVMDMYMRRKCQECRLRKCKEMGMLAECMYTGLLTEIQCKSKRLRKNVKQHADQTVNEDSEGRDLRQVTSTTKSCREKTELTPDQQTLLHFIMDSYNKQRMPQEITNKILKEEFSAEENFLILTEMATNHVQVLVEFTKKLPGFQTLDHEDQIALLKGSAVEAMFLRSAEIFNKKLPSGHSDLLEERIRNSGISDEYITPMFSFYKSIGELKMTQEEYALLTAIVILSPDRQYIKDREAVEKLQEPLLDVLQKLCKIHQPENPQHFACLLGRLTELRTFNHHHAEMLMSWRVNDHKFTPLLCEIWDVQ

Take `CSCCC=O`: the Potency result in assay [1], in [2], in assay [6], in assay [12] and in [14] was “inactive” each time. Also, the result in assay [3], in [4], in assay [5], in assay [7], in assay [8] and in [9] was inactive. Besides, the call in assay [10], in [11], in assay [13], in assay [15], in assay [16] and in assay [17] was inactive.

With `OCc1cccnc1`, the Potency result in assay [1], in [2], in assay [6], in assay [18], in assay [14] and in assay [19] was “inactive” each time. For the same compound, the compound was classed as inactive in [3], in [5], in assay [7], in assay [8], in assay [9] and in assay [10]. Also, the call in assay [11], in [13] and in [15] was inactive.

For `CC1=C(C)S(=O)(=O)CCS1(=O)=O`, the Potency result in [1], in assay [2], in assay [18], in [12] and in assay [14] was “inactive” each time. The result in [3], in assay [5], in assay [7], in assay [8], in assay [9] and in assay [10] was inactive. The call in [16] and in [17] was inactive. For the same compound, the Potency in assay [6] is 1.09 µM (active).

As for `NNc1nncc2ccccc12`, the Potency in assay [2] is 9.69 µM (active). Further, the outcome in assay [3], in assay [5], in assay [7], in [8], in assay [9] and in [11] was inactive. For the same compound, the call in assay [16] and in assay [17] was inactive. In addition, the Potency entry in assay [18], in [14] and in [19] was “inactive” in each case.

Regarding `CC1=CCC2CC1C2(C)C` (stereo not given), the Potency result in assay [1], in assay [6], in assay [18], in assay [14] and in [19] was “inactive” throughout. For the same compound, the result in [3], in assay [4], in assay [5], in [7], in assay [8] and in assay [9] was inactive. For the same compound, the compound was called inactive in [10], in [11] and in [16].

For the compound `COc1ccc(Cl)cc1C(=O)NCCc1ccc(S(=O)(=O)NC(=O)NC2CCCCC2)cc1`, the Potency result in [1], in [2], in [18], in assay [12] and in assay [14] was “inactive” each time. The outcome in assay [3], in assay [4], in [5], in [7], in assay [8] and in assay [9] was inactive. Moreover, the compound was classed as inactive in assay [10], in assay [11], in assay [13] and in [15].

In the case of `CC(c1cc2ccccc2s1)N(O)C(N)=O` (stereo not given), the Potency entry in [1], in assay [6], in [18], in [12], in assay [14] and in [19] was “inactive” in each case. The compound was called inactive in assay [3], in assay [5], in assay [7], in assay [8], in assay [9] and in assay [10]. In addition, the compound was classed as inactive in [11], in assay [16] and in assay [17].

Regarding `CN(C)CCC(c1ccccc1)c1ccccn1` (stereo not given), the Potency entry in [1], in assay [2], in [6], in [18] and in [14] was “inactive” throughout. In addition, the outcome in [3], in [5], in assay [7], in assay [8], in [9] and in assay [10] was inactive. Besides, the outcome in assay [11], in assay [16] and in assay [17] was inactive.

For `CCCCC(CC)COC(=O)C(C#N)=C(c1ccccc1)c1ccccc1` (stereo not given), the Potency result in assay [1], in assay [2], in [18], in assay [12] and in assay [14] was “inactive” throughout. In addition, the result in assay [3], in assay [5], in assay [7], in assay [8], in assay [9] and in assay [10] was inactive. Also, the compound was classed as inactive in assay [16] and in assay [17].

In the case of `CC(C)CC(=O)CC(C)C`, the result in [3], in assay [5], in assay [7], in assay [8], in assay [9] and in assay [11] was inactive. For the same compound, the outcome in [16] and in assay [17] was inactive. For the same compound, the Potency entry in assay [6], in assay [18] and in [14] was “inactive” throughout.
